Screens: PubChem BioAssay, several laboratories
NALP3 yeast inh = NALP3 inflammasome inhibitors in reconstituted yeast, primary screen, luminescence, uHTS. Yeast reconstituted NLRP3/ASC/caspase-1, beta-gal luminescence, 24 h. inhibition, % at 10 µM. actives 0.39% (n = 330,000);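 active means inhibition of 50% or more; inactive means inhibition below 50%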;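 further: plate controls were induced DMSO wells for no effect and uninduced yeast grown without galactose for full effect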
SKKanGAS inh = S. pyogenes SKKanGAS growth inhibitors in kanamycin, primary screen, streptokinase expression inhibitor project, SKKanGAS strain, BacTiter-Glo luminescence; 6 h; inhibition, % at 7.5 µM; actives 1.3% (n = 300,000); AID 1662, 2009;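 active means mean replicate score, as percent of positive control median, at least 50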;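 further: strain carries kanamycin resistance gene driven by streptokinase promoter and grows in 40 µg/ml kanamycin; loss of luminescence reflects streptokinase promoter inhibition or plain growth inhibition; 0% = median of DMSO wells and 100% = positive control at its reference dose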
tim10-1 inh = growth inhibitors of tim10-1 mutant yeast, primary screen, luminescence, uHTS | S. cerevisiae tim10-1 ts strain growth, BacTiter-Glo, 24 h | inhibition, % at 20 µM | actives 2.2% (n = 330,000) | AID 463190, 2010;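 active means inhibition of at least 40%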;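 further: mutant grown at 25 °C; 0% = DMSO wells with yeast and 100% = wells holding no yeast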
tim23-1 inh = growth inhibitors of tim23-1 mutant yeast, primary screen, luminescence, uHTS; S. cerevisiae tim23-1 growth, BacTiter-Glo luminescence, 24 h; inhibition, % at 20 µM; actives 1.3% (n = 330,000); AID 463212, 2010;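 active means growth inhibition of the mutant yeast at or above 50%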;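 further: temperature-sensitive mutant grown at 25 °C; plate controls were DMSO-treated mutant yeast for no effect and medium wells lacking yeast for full effect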
TIM10 inh = growth inhibitors of isogenic TIM10 control yeast, primary screen, counter-screen for tim10-1 yeast inhibitor project, luminescence, uHTS | actives 1.4% (n = 330,000) | inhibition, % at 10 µM | S. cerevisiae TIM10 strain growth, BacTiter-Glo luminescence, 24 h;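 active means inhibition of 40% or more at the single tested concentration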;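 further: wild-type TIM10 isogenic control strain grown at permissive 25 °C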
NALP3 yeast conf = NALP3 inhibitors retested in yeast, confirmation, luminescence, single concentration. actives 81% (n = 1,300). inhibition, % at 10 µM. shares compounds with NALP3 yeast inh. yeast expressing human NALP3; in the data active means inhibition above about 48%
Casp1 ASC ctr = CASP1-PYCARD signaling inhibition in yeast, confirmatory test, counterassay for NLRP3 inhibitor program, one-dose; shares compounds with NALP3 yeast inh; yeast expressing Caspase-1-ASC, luminescence counter screen; inhibition, % at 10 µM; actives 66% (n = 1,000); AID 488784, 2010
NALP3 retest = NALP3 inhibitors in yeast, repeat test, confirmation, luminescence, single concentration, retest; yeast expressing human NALP3, luminescence read-out; shares compounds with NALP3 yeast inh; actives 53% (n = 1,000); inhibition, % at 10 µM
* = called active by the depositor. In the library only some 4.6% were active in any assay of this set; here they are far more common. Unless noted, no stated cut-off is given here; in the data, active means inhibition above about 50%; inactive means the rest.

How did CC(NC(=O)CCN1C(=O)c2ccccc2C1=O)c1ccccc1 (configuration not stated) do in these assays?
NALP3 yeast inh: 12; SKKanGAS inh: -3; tim10-1 inh: -2; tim23-1 inh: -2; TIM10 inh: 4

How did N/C(=N\OC(=O)Cc1ccc(Cl)cc1)c1ccncc1 do in these assays?
NALP3 yeast inh: -3; SKKanGAS inh: -1; tim10-1 inh: 12; tim23-1 inh: 9; TIM10 inh: -1

How did O=C(Nc1ccc2c(c1)OCO2)Nc1ccccn1 do in these assays?
NALP3 yeast inh: 53*; SKKanGAS inh: -11; tim10-1 inh: 15; tim23-1 inh: 11; TIM10 inh: 10; NALP3 yeast conf: 61*

How did Cc1cc(C)cc(C(=O)Nc2nc3ccccc3[nH]2)c1 do in these assays?
NALP3 yeast inh: 52*; SKKanGAS inh: inconclusive; tim10-1 inh: 11; tim23-1 inh: 47; TIM10 inh: 13; NALP3 yeast conf: 52*; Casp1 ASC ctr: 61*; NALP3 retest: 47

How did CC(C)(C)OC(=O)C[C@@H]1C/C=C\C[C@H](CC(=O)NCCO)C(=O)N2CCC[C@H]2COC1=O do in these assays?
NALP3 yeast inh: 12; tim10-1 inh: -4; tim23-1 inh: -5; TIM10 inh: 3

How did Cc1nnc(SCC2=C(C(=O)O)N3C(=O)C(NC(=O)COc4ccc(F)cc4)C3SC2)s1 (configuration not stated) do in these assays?
NALP3 yeast inh: 6; tim10-1 inh: -3; tim23-1 inh: 5; TIM10 inh: 9

What do the screens show for `CC(=O)Nc1nnc(-c2ccco2)o1`?
NALP3 yeast inh: -3; SKKanGAS inh: 0; tim10-1 inh: 19; tim23-1 inh: 0; TIM10 inh: -11

What do the screens show for `O=C(Nc1ccc(Cl)cc1)Nc1ccc(Cl)c(Cl)c1`?
NALP3 yeast inh: 72*; tim10-1 inh: 30; tim23-1 inh: 33; TIM10 inh: 20; NALP3 yeast conf: 72*; Casp1 ASC ctr: 24; NALP3 retest: 42

What do the screens show for `COc1ccccc1NC(=O)c1ccc2c(c1)N(CC(=O)NC(C)C)C(=O)C(C)(C)O2`?
NALP3 yeast inh: 16; SKKanGAS inh: -5; tim10-1 inh: 9; tim23-1 inh: -7; TIM10 inh: 2

What do the screens show for `CN(CC(=O)Nc1ccc(C#N)cc1)Cc1ccc(Cl)cc1Cl`?
NALP3 yeast inh: 65*; SKKanGAS inh: -14; tim10-1 inh: 21; tim23-1 inh: 39; TIM10 inh: 2; NALP3 yeast conf: 59*; Casp1 ASC ctr: 59*; NALP3 retest: 46

Results for COc1cc2c(cc1OC)C(c1cc3cccc(C)c3[nH]c1=O)N(C(=O)c1ccco1)CC2 (configuration not stated) ?
NALP3 yeast inh: 3; SKKanGAS inh: 12; tim10-1 inh: 12; tim23-1 inh: 14; TIM10 inh: -4

How did Cn1cc(/C(Cc2ccccc2)=N\O)c2ccccc21 do in these assays?
NALP3 yeast inh: 56*; SKKanGAS inh: -9; tim10-1 inh: -16; tim23-1 inh: -2; TIM10 inh: 20; NALP3 yeast conf: 68*; Casp1 ASC ctr: 37; NALP3 retest: 42

What do the screens show for `COc1ccccc1NC(=O)Nc1ccc(C)cn1`?
NALP3 yeast inh: 61*; SKKanGAS inh: -5; tim10-1 inh: 0; tim23-1 inh: 25; TIM10 inh: -16; NALP3 yeast conf: 76*; Casp1 ASC ctr: 68*; NALP3 retest: 65*

How did CCCCN(C(=O)c1ccc(Br)o1)C1CCS(=O)(=O)C1 (configuration not stated) do in these assays?
NALP3 yeast inh: 20; SKKanGAS inh: 16; tim10-1 inh: -5; tim23-1 inh: -1; TIM10 inh: -3

Results for O=C(CN1c2ccccc2Sc2ccccc21)N/N=C/c1ccc(Cl)cc1Cl ?
NALP3 yeast inh: 20; SKKanGAS inh: 33; tim10-1 inh: 8; tim23-1 inh: 17; TIM10 inh: 18

Results for COc1c(F)c(F)cc2c(=O)c(C(=O)O)cn(C3CC3)c12 ?
NALP3 yeast inh: 8; SKKanGAS inh: 5; tim10-1 inh: 14; tim23-1 inh: 14; TIM10 inh: -11

How did CS(=O)(=O)c1ccc(Cl)c(NC(=O)c2cc(S(=O)(=O)N3CCOCC3)ccc2N2CCCC2)c1 do in these assays?
NALP3 yeast inh: 15; SKKanGAS inh: 25; tim10-1 inh: -2; tim23-1 inh: 9; TIM10 inh: 8

What do the screens show for `COc1ccc(-c2csc3ncnc(NCCN4CCOCC4)c23)cc1`?
NALP3 yeast inh: 10; SKKanGAS inh: -4; tim10-1 inh: 19; tim23-1 inh: 25; TIM10 inh: 11

What do the screens show for `O=S(=O)(Oc1ccc(Cl)cc1)c1cccc2cccnc12`?
NALP3 yeast inh: 58*; SKKanGAS inh: -13; tim10-1 inh: 4; tim23-1 inh: 15; TIM10 inh: -14; NALP3 yeast conf: 54*; Casp1 ASC ctr: 72*; NALP3 retest: 61*

Results for O=C(CCCN1C(=O)NC2(CCCC2)C1=O)Nc1ccc(Cl)c(S(=O)(=O)N2CCOCC2)c1 ?
NALP3 yeast inh: 9; tim10-1 inh: -9; tim23-1 inh: -5; TIM10 inh: -7

How did O=C(c1cc2c(s1)-c1ccccc1OC2)N1CCc2ccccc2C1 do in these assays?
NALP3 yeast inh: 8; SKKanGAS inh: 33; tim10-1 inh: 24; tim23-1 inh: 38; TIM10 inh: 14

Results for O=C(Nc1ccc2c(c1)OCO2)c1cccc(Cl)c1 ?
NALP3 yeast inh: 56*; SKKanGAS inh: -1; tim10-1 inh: 9; tim23-1 inh: 43; TIM10 inh: 32; NALP3 yeast conf: 58*; Casp1 ASC ctr: 62*; NALP3 retest: 61*

What do the screens show for `Cc1ccc(NC(=O)c2cc3ccccc3o2)cc1Cl`?
NALP3 yeast inh: 50*; SKKanGAS inh: -4; tim10-1 inh: -4; tim23-1 inh: 47; TIM10 inh: 38; NALP3 yeast conf: 68*; Casp1 ASC ctr: 39; NALP3 retest: 40

How did CCOC(=O)C1CCN(C(=S)Nc2ccc(CC)cc2)CC1 do in these assays?
NALP3 yeast inh: 18; SKKanGAS inh: 7; tim10-1 inh: 23; tim23-1 inh: 34; TIM10 inh: 13

What do the screens show for `Clc1nnc(N/N=C/c2ccccc2)c2ccccc12`?
NALP3 yeast inh: 60*; SKKanGAS inh: -4; tim10-1 inh: 21; tim23-1 inh: 10; TIM10 inh: 16; NALP3 yeast conf: 71*; Casp1 ASC ctr: 49; NALP3 retest: 34
